About 83,000 compounds went through this panel and 20% of them were active in at least one assay; those are over-represented in the sample as a whole.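 96-well plates, one dose, 48 hours. Percent growth reported; active if below 10.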 Values without a mark were called inactive. The source made the active and inactive calls.
What follows are compounds tested on M14 melanoma (assay: NCI-60 one-dose screen, 48 h (100 = growth as untreated, 0 = no growth, -100 = all killed)). Conditions: 10 µM unless noted.
[O-]/[N+](=C\c1ccccc1)CC1(O)CCCCC1 gave a growth of 109%. CC(=O)O[C@H]1[C@H](CC#CC#CC[C@@H]2C[C@]3(C)[C@H]4CC=C5[C@H]6[C@@H](C)[C@H](C)CC[C@]6(C(=O)NCCCCCCCCN)CC[C@@]5(C)[C@]4(C)CC[C@H]3C(C)(C)[C@H]2OC(C)=O)C[C@]2(C)[C@H]3CC=C4[C@H]5[C@@H](C)[C@H](C)CC[C@]5(C(=O)NCCCCCCCCN)CC[C@@]4(C)[C@]3(C)CC[C@H]2C1(C)C was tested, and the growth was 102%. N#Cc1c(N)c(C(=O)c2ccc3c(c2)OCCO3)n2c1CCCC2 showed a growth of 19.4%. Work on Cc1c(O)c(=O)n(-c2ccccc2)n1C yielded a growth of 100%. Compound COc1ccc2[nH]c(O)c(/C=c3/ccc4c(c3)N=C(c3ccc(C(F)(F)F)cc3)N=4)c2c1 has a growth of 90.1%. Work on COc1ccc(/C=C/C(=O)c2ccc(NC(=O)CSc3nnc(-c4ccc(OC)cc4)n3-c3ccccc3)cc2)cc1 yielded a growth of 92.7%. For N=C(N)c1ccc(-c2ccc(-c3cc(Cl)cc(Cl)c3)o2)nc1, the growth was -76.4% (active). In the case of CN(C)c1ccc(N2Cc3ccccc3OC3=C2C(=O)c2c(O)ccc(O)c2C3=O)cn1, the growth is reported as -88.6% (active). COc1ccccc1/C=N\NC(=S)Nc1ccc(F)cc1 showed a growth of 48.4%. FC(F)(F)C1=NNC(c2ccc3ccccc3c2)=NN1 was tested, and the growth was 98.3%. With CCCC(CCC)NCC(O)c1cc(-c2ccc(C(F)(F)F)cc2)nc(C(F)(F)F)c1 (stereo not drawn) the growth was -74.8% (active). CCOC(=O)c1c(NC(=O)c2ccccc2)sc2c(O)c(CN(CC)CC)ccc12 gave a growth of 14.4%. CCOC(C)(c1ccc(Cl)cc1)C1CCNCC1 (stereo not drawn) showed a growth of 86.6%. Compound O=S(=O)(NCC[C@@H]1C[C@H]1c1ccc2ccccc2c1)c1ccc(C(F)(F)F)cc1 has a growth of 96.2%. With CC(CN1CCN(C)CC1)CN1c2ccccc2Sc2ccc(C(F)(F)F)cc21 (stereo not drawn) the growth was 0.817% (active). For NC(=S)N/N=C(/c1cccs1)C1CC1, the growth was 71.3%. Work on COc1cc(C2Nc3ccccc3S2)cc(CN2CCOCC2)c1O (stereo not drawn) yielded a growth of 55.5%. For O=[N+]([O-])c1cccc([I+]c2ccccc2)c1, the growth was 56.6%. In the case of C=CCn1c(SCC(=O)Nc2ccc(/C(C)=N\O)cc2)nnc1-c1cc(-c2ccccc2)nc2ccccc12, the growth is reported as 34%. Compound C=CC[C@]1(O)CC[C@H]2[C@@H]3CCc4cc(O)ccc4[C@H]3CC[C@@]21C has a growth of 94.3%. CC(=O)c1c(O)c(C)c(O)c2c1OC1=CC(=O)/C(=C(/C)N)C(=O)C12C (stereo not drawn) gave a growth of 93.6%. COc1c(B(O)O)cccc1-c1nc2c(F)cc3n[nH]c(C)c3c2c2c1CCCC2 was tested, and the growth was 41.1%. With CCCCNCC(O)c1cc(-c2ccc(C(F)(F)F)cc2)nc(-c2ccc(C(F)(F)F)cc2)c1 (stereo not drawn) the growth was -79.7% (active). Compound Oc1[nH]c2ccc(Cl)cc2c1/C=c1/ccc2c(c1)N=C(c1ccc(F)cc1)N=2 has a growth of 30.4%. Compound COc1ccc(C(=O)c2c(N)nc3n2CCCC3)cc1OC has a growth of 103%. Compound CCOC(=O)Nc1ccc2nc(-c3cscn3)[nH]c2c1 has a growth of 16.1%. CCOC(=O)C(Nc1ccccc1)C(=O)OCC showed a growth of 103%. With CN1CCN(Cc2ccc(NC(=O)c3cncc(C#Cc4ncc5ccccn45)c3)cc2C(F)(F)F)CC1 the growth was 5.5% (active). Compound COS(=O)(=O)CCN(CCOS(C)(=O)=O)S(C)(=O)=O has a growth of 94.3%. O=C(c1ccccc1)N(CCCCl)C(=O)N(CCCCl)C(=O)c1ccccc1 showed a growth of 96.4%. In the case of OC(c1cc2cc(Cl)ccc2c2cc(C(F)(F)F)ccc12)C1CCCCN1 (stereo not drawn), the growth is reported as -72% (active). Work on CC(C)CC(NC(=O)C(CCCN=C(N)N)NC(=O)OCc1ccccc1)C(=O)NC(CNC(=O)/C=C/c1ccccc1)C(C)C (stereo not drawn) yielded a growth of 106%. With CCn1c(CN2CCN(Cc3ccccc3)CC2)nc2cc(NC(=O)c3cccs3)ccc21 the growth was -64.6% (active). In the case of COc1cc(C)cc2oc3oc(=O)c(-c4csc(-c5cc6ccccc6oc5=O)n4)cc3c(=O)c12, the growth is reported as 104%. OC(c1cc2c(Cl)cc(Cl)cc2c2cc(C(F)(F)F)ccc12)C1CCCCN1 (stereo not drawn) was tested, and the growth was -82.3% (active). N#CC1=C(N)Oc2nc[nH]c(=O)c2C1c1cccs1 (stereo not drawn) was tested, and the growth was 111%. Cc1cc(C)cc(Nc2cc(C)nc3nc(C(F)(F)F)nn23)c1 gave a growth of 24%. Compound Cc1ccc(N2C3c4ccccc4N(S(=O)(=O)c4ccc(C)cc4)C2c2ccccc2N3S(=O)(=O)c2ccc(C)cc2)cc1 has a growth of 110%. In the case of CCOC(=O)c1ccc(NC(=O)NC2=NCCS2)cc1, the growth is reported as 34.9%.

These compounds were tested on HCT-15 colon in the same assay as above. Conditions: 10 µM unless noted.
For [O-]/[N+](=C\c1ccccc1)CC1(O)CCCCC1, the growth was 98.4%. In the case of CC(=O)O[C@H]1[C@H](CC#CC#CC[C@@H]2C[C@]3(C)[C@H]4CC=C5[C@H]6[C@@H](C)[C@H](C)CC[C@]6(C(=O)NCCCCCCCCN)CC[C@@]5(C)[C@]4(C)CC[C@H]3C(C)(C)[C@H]2OC(C)=O)C[C@]2(C)[C@H]3CC=C4[C@H]5[C@@H](C)[C@H](C)CC[C@]5(C(=O)NCCCCCCCCN)CC[C@@]4(C)[C@]3(C)CC[C@H]2C1(C)C, the growth is reported as 108%. Compound N#Cc1c(N)c(C(=O)c2ccc3c(c2)OCCO3)n2c1CCCC2 has a growth of 20.9%. Compound Cc1c(O)c(=O)n(-c2ccccc2)n1C has a growth of 92.7%. In the case of COc1ccc2[nH]c(O)c(/C=c3/ccc4c(c3)N=C(c3ccc(C(F)(F)F)cc3)N=4)c2c1, the growth is reported as 53.9%. With COc1ccc(/C=C/C(=O)c2ccc(NC(=O)CSc3nnc(-c4ccc(OC)cc4)n3-c3ccccc3)cc2)cc1 the growth was 96.4%. In the case of N=C(N)c1ccc(-c2ccc(-c3cc(Cl)cc(Cl)c3)o2)nc1, the growth is reported as -67.1% (active). With CN(C)c1ccc(N2Cc3ccccc3OC3=C2C(=O)c2c(O)ccc(O)c2C3=O)cn1 the growth was -64.4% (active). COc1ccccc1/C=N\NC(=S)Nc1ccc(F)cc1 was tested, and the growth was 50.8%. FC(F)(F)C1=NNC(c2ccc3ccccc3c2)=NN1 showed a growth of 97.9%. In the case of CCCC(CCC)NCC(O)c1cc(-c2ccc(C(F)(F)F)cc2)nc(C(F)(F)F)c1 (stereo not drawn), the growth is reported as -62.4% (active). CCOC(=O)c1c(NC(=O)c2ccccc2)sc2c(O)c(CN(CC)CC)ccc12 was tested, and the growth was 15.7%. In the case of CCOC(C)(c1ccc(Cl)cc1)C1CCNCC1 (stereo not drawn), the growth is reported as 94.8%. O=S(=O)(NCC[C@@H]1C[C@H]1c1ccc2ccccc2c1)c1ccc(C(F)(F)F)cc1 gave a growth of 93.4%. In the case of CC(CN1CCN(C)CC1)CN1c2ccccc2Sc2ccc(C(F)(F)F)cc21 (stereo not drawn), the growth is reported as 6.79% (active). NC(=S)N/N=C(/c1cccs1)C1CC1 gave a growth of 71%. For COc1cc(C2Nc3ccccc3S2)cc(CN2CCOCC2)c1O (stereo not drawn), the growth was 52.3%. In the case of O=[N+]([O-])c1cccc([I+]c2ccccc2)c1, the growth is reported as 52.5%. C=CCn1c(SCC(=O)Nc2ccc(/C(C)=N\O)cc2)nnc1-c1cc(-c2ccccc2)nc2ccccc12 showed a growth of 50.8%. Work on C=CC[C@]1(O)CC[C@H]2[C@@H]3CCc4cc(O)ccc4[C@H]3CC[C@@]21C yielded a growth of 81.4%. With CC(=O)c1c(O)c(C)c(O)c2c1OC1=CC(=O)/C(=C(/C)N)C(=O)C12C (stereo not drawn) the growth was 83.3%. COc1c(B(O)O)cccc1-c1nc2c(F)cc3n[nH]c(C)c3c2c2c1CCCC2 was tested, and the growth was 18.3%. With CCCCNCC(O)c1cc(-c2ccc(C(F)(F)F)cc2)nc(-c2ccc(C(F)(F)F)cc2)c1 (stereo not drawn) the growth was -64.7% (active). Oc1[nH]c2ccc(Cl)cc2c1/C=c1/ccc2c(c1)N=C(c1ccc(F)cc1)N=2 was tested, and the growth was 19.3%. COc1ccc(C(=O)c2c(N)nc3n2CCCC3)cc1OC gave a growth of 98.4%. CCOC(=O)Nc1ccc2nc(-c3cscn3)[nH]c2c1 showed a growth of 37.8%. CCOC(=O)C(Nc1ccccc1)C(=O)OCC showed a growth of 98.9%. Compound CN1CCN(Cc2ccc(NC(=O)c3cncc(C#Cc4ncc5ccccn45)c3)cc2C(F)(F)F)CC1 has a growth of 19.2%. COS(=O)(=O)CCN(CCOS(C)(=O)=O)S(C)(=O)=O showed a growth of 95.4%. O=C(c1ccccc1)N(CCCCl)C(=O)N(CCCCl)C(=O)c1ccccc1 was tested, and the growth was 94.6%. OC(c1cc2cc(Cl)ccc2c2cc(C(F)(F)F)ccc12)C1CCCCN1 (stereo not drawn) was tested, and the growth was -61.7% (active). Work on CC(C)CC(NC(=O)C(CCCN=C(N)N)NC(=O)OCc1ccccc1)C(=O)NC(CNC(=O)/C=C/c1ccccc1)C(C)C (stereo not drawn) yielded a growth of 96.5%. In the case of CCn1c(CN2CCN(Cc3ccccc3)CC2)nc2cc(NC(=O)c3cccs3)ccc21, the growth is reported as 3.47% (active). In the case of COc1cc(C)cc2oc3oc(=O)c(-c4csc(-c5cc6ccccc6oc5=O)n4)cc3c(=O)c12, the growth is reported as 114%. OC(c1cc2c(Cl)cc(Cl)cc2c2cc(C(F)(F)F)ccc12)C1CCCCN1 (stereo not drawn) was tested, and the growth was -66.8% (active). Work on N#CC1=C(N)Oc2nc[nH]c(=O)c2C1c1cccs1 (stereo not drawn) yielded a growth of 99.8%. Work on Cc1cc(C)cc(Nc2cc(C)nc3nc(C(F)(F)F)nn23)c1 yielded a growth of 30.4%. Cc1ccc(N2C3c4ccccc4N(S(=O)(=O)c4ccc(C)cc4)C2c2ccccc2N3S(=O)(=O)c2ccc(C)cc2)cc1 was tested, and the growth was 94.9%. CCOC(=O)c1ccc(NC(=O)NC2=NCCS2)cc1 gave a growth of 59.3%.
